Test results as given in PubChem BioAssay AID623877 (Johns Hopkins Ion Channel Center, 2012).
In all, about 340,000 compounds went through this assay and about 1,000 (0.29%) were called active. This is one part of a sample in which actives are shown more often than they occur.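 Rule for the calls: active = fluorescence-ratio B-score plate-corrected deviation score at least 3 library SD below zero, with starting fluorescence score within 5 deviations; inactive = the rest.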

molecular target: Anoctamin-1 (Mus musculus) (UniProt Q8BHY3); test: TMEM16A chloride channel activators or potentiators, primary screen, cell-based, HTS (AID 623877); settings: HEK293 TMEM16A/YFP-H148Q/I152L, iodide quench fluorescence, at 10 µM; stronger effect = lower value;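 for B-score: channel opened by trigger with iodide after compound preincubation; score built on the fluorescence ratio of max minus min over baseline; more negative score means more quench and so TMEM16A activation or potentiation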
Sequence (Q8BHY3 whole entry, looked up): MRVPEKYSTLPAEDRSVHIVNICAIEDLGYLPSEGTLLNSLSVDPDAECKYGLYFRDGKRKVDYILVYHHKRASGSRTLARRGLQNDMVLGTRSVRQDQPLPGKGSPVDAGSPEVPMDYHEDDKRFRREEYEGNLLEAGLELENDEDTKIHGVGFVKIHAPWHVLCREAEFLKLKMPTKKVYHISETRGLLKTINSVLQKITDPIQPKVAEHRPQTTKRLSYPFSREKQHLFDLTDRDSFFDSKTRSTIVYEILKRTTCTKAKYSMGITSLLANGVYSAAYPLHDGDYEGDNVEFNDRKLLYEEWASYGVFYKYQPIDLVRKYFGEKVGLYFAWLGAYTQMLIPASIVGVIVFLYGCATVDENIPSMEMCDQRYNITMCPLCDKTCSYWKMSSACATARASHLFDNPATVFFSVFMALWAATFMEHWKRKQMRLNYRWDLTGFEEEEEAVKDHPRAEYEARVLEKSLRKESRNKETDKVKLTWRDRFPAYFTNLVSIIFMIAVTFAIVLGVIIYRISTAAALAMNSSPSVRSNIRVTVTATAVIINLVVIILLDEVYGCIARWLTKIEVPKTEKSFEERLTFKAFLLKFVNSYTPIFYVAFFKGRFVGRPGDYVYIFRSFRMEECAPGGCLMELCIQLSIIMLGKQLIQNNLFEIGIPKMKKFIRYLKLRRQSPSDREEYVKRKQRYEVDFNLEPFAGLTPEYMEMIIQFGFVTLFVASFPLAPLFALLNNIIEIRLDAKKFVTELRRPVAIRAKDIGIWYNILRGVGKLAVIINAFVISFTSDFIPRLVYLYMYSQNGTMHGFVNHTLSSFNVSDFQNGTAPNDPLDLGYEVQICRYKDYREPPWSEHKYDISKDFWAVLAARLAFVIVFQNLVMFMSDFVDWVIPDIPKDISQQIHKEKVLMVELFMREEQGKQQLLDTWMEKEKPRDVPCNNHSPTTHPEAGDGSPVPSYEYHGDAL

SMILES	B-score
COc1ccc(CNC(=O)c2nnn(CC(=O)Nc3cc(C)cc(C)c3)c2N)cc1	inactive
CCn1c(SCC(=O)Nc2ccc3c(c2)OCCO3)nnc1C(C)C	inactive
Cn1c(=O)c([N+](=O)[O-])c(Oc2ccccc2)c2ccccc21	-29 (active)
CC(C[N+](C)(C)C)OC(N)=O (centres undefined)	inactive
CCN(CC)S(=O)(=O)c1ccc(NC(=O)c2cnc(C)cn2)cc1	inactive
O=c1[nH]c(=S)[nH]c(O)c1/C=C1\C=Nc2ccccc21	inactive
Cc1ccc(-c2nn(-c3ccccc3)cc2C(=O)NC2CCC(O)CC2)cc1 (centres undefined)	inactive
Cc1ccc(Cl)cc1N1CCN(C(=O)c2cccc3c(=O)c(C)c(-c4ccccc4)oc23)CC1	inactive
CCn1c(SCC(=O)Nc2ccc3c(c2)OCCO3)nnc1-c1ccncc1	inactive
CCOC(=O)C1(Cc2ccc(O)cc2)NC(c2ccccc2F)C2C(=O)N(C)C(=O)C21 (centres undefined)	inactive
CCn1cc(CNC(=O)c2cc([N+](=O)[O-])c(C)c([N+](=O)[O-])c2)cn1	inactive
Cc1noc(/C=C/c2ccco2)c1S(=O)(=O)N1CCC(C(=O)Nc2ccc(Cl)cn2)CC1	inactive
CC(C)N(Cc1ccccc1)C(=O)COC(=O)c1cnccn1	inactive
COc1ccc(N=C2C=CC(=O)O2)cc1	inactive
Cc1cc(S(=O)(=O)NCC(C)C)ccc1OCC(=O)NC1CC1	inactive
C=CC(COCc1ccccc1)N(Cc1ccccc1)S(=O)(=O)c1ccccc1Br (centres undefined)	-4.97 (active)
Cc1cc(=O)n2nc(N3CCCC(C(=O)NCCC4=CCCCC4)C3)sc2n1 (centres undefined)	inactive
Cc1cccc(NC(=S)Nc2ccc(Cl)c(Cl)c2)c1	inactive
C[C@H](NC(=O)c1nc[nH]c1C(=O)N[C@@H](C)C(=O)OC(C)(C)C)C(=O)OC(C)(C)C	inactive
CCc1ccc(NC(=O)Cn2nnc(C(=O)NCc3ccc(OC)cc3)c2N)cc1	-25.9 (active)
COc1ccc(Cn2c(O)c(/C=C3/C=CC=N3)c(=O)[nH]c2=O)cc1	-5.62 (active)
O=C(c1ccc2c(c1)N(Cc1ccc(F)cc1)C(=O)c1ccccc1S2(=O)=O)N1CCN(c2ccccn2)CC1	-4.74 (active)
COc1ccc(N(CCC(=O)NCCc2ccccc2)S(=O)(=O)c2ccc(C)cc2C)cc1	inactive
Cc1ccc2c(c1)C(c1ccccc1)N(C(=O)c1ccc(S(=O)(=O)N3CCOCC3)cc1)CC(=O)N2 (centres undefined)	inactive
Cc1cc(OC(=O)c2ccc(Cl)cc2)cc(=O)n1C	inactive
C=CCSc1nnc(N2C(=O)C(O)=C(C(=O)c3ccco3)C2c2ccc(F)cc2)s1 (centres undefined)	-5.81 (active)

SMILES	B-score
CCCOC(=O)CC1C(=O)NCCN1Cc1ccc(F)cc1 (centres undefined)	inactive
CCc1ccc(-c2cc(C)no2)cc1S(=O)(=O)NCCc1ccc(S(N)(=O)=O)cc1	-4.67 (active)
CCN(CC)CCOc1ccc2c(c1)C(=NNC(=O)c1ccccn1)c1cc(OCCN(CC)CC)ccc1-2	inactive
CCOC(=O)c1cc(NC(=O)c2ccc(Cl)cc2)c(=O)oc1-c1ccccc1	inactive
C/C(=N\NC(=O)c1cccnc1)c1ccc(-n2ccnc2)cc1	inactive
COc1ccc(OC)c(NC(=O)CSc2nc(N)c(-c3ccccc3)c(=O)[nH]2)c1	inactive
Cc1cc(=O)n2nc(N3CCCC3C(=O)NCCCN3CC(C)CC(C)C3)sc2n1 (centres undefined)	-18.1 (active)
CCn1c(COc2c(C)cccc2C)nnc1SCc1nc2ccccc2c(=O)[nH]1	-4.66 (active)
COc1ccc(Cn2c(=O)cc(C)[nH]c2=S)cc1	inactive
O=C(CCNC(=O)c1ccc([N+](=O)[O-])cc1)NC1CCCCC1	inactive
O=C(Nc1cccc(Cl)c1)C1CCCN(c2cnccn2)C1 (centres undefined)	inactive
O=C(c1ccc(OC2CCN(C/C=C/c3ccc(F)cc3)CC2)cc1)N1CCCCC1	inactive
S=c1nc2ccccc2c2nc(-c3cccnc3)[nH]n12	inactive
COc1ccc(/C=C/CN2CCN(Cc3ccc(C)cc3)C(CCO)C2)cc1 (centres undefined)	inactive
CCC(C)NC(=O)CCCc1ccccc1 (centres undefined)	inactive
O=C(CCc1nnc2ccc(NCCCN3CCCC3=O)nn12)NCc1ccccc1Cl	inactive
CC(Sc1nncn1C)C(=O)Nc1cc(C(F)(F)F)ccc1N1CCOCC1 (centres undefined)	inactive
CC(C)N(Cc1ccccc1)C(=S)Nc1ccc(OC(F)F)cc1	inactive
O=C(COC(=O)c1cc[n+]([O-])cc1)Nc1ccc(Cl)c(C(F)(F)F)c1	inactive
Cc1c(C(=O)NNC(=O)c2ccncc2)oc2ccccc12	inactive
COCCNC(=O)CSc1nc2c(n1-c1ccccc1)CCCC2	inactive
C=C(Cl)COC(=O)C1C2C=CC(C2)C1C(=O)O (centres undefined)	inactive
CCOc1ccccc1NC(=S)NC(=O)CCc1ccccc1	inactive
CCCCNCc1ccc(SC)cc1	inactive
CC1=CC(=NNS(=O)(=O)c2ccc([N+](=O)[O-])cc2)CC(C)(C)C1	inactive
CC(C)NC(=O)NC(=O)CSc1nnc(-c2ccccc2F)n1N	inactive

SMILES	B-score
COc1cccc(N2CCN(CC(=O)Nc3ccnn3C3CCCC3)CC2)c1	-41.6 (active)
O=C(NCCN1CCCC(O)C1)c1cc(COc2c(F)cccc2F)on1 (centres undefined)	inactive
CCN(CC)S(=O)(=O)c1ccc(NC(=O)c2cccnc2Cl)c(NC(=O)c2cccnc2Cl)c1	-8.41 (active)
O=C(CSc1nncs1)NC1CCCc2ccccc21 (centres undefined)	inactive
O=C(Nc1ccccc1-c1nnn(CC(=O)N2CCN(c3ccccc3)CC2)n1)c1cccs1	inactive
Cc1cc(C)c(-c2c(O)c3ccccc3n(C)c2=O)c(C)c1	inactive
N#CCSc1nn(-c2ccc(F)cc2)c(=S)s1	inactive
COc1ccccc1N1CCN(CC(=O)Nc2ccnn2C2CCCC2)CC1	inactive
CC(C)CCN1CCN(Cc2ccc(C(F)(F)F)cc2)CC1CCO (centres undefined)	inactive
N#Cc1c(NC(=O)CCCN2C(=O)c3ccccc3C2=O)oc(-c2ccccc2)c1-c1ccccc1	-21.8 (active)
Cc1cc(=O)n2nc(N3CCCC(C(=O)NCc4ccc(Cl)cc4)C3)sc2n1 (centres undefined)	inactive
COc1ccc(N2CCN(C(=S)Nc3ccc(S(N)(=O)=O)cc3)CC2)cc1	inactive
CC(=O)C[C@@H](O)CC(=O)[C@H]1OC(=O)CCCCCCc2ccccc21	-17.5 (active)
Cc1nc2cccnc2nc1C	inactive
O=C(CN1CCN(S(=O)(=O)c2cccc(Cl)c2)CC1)N1CCCCC1	inactive
Cc1cnc(CN(C)C(=O)CC2C(=O)NCCN2Cc2cccc(F)c2F)[nH]1 (centres undefined)	inactive
CCn1c(COc2ccccc2)nnc1SCC(=O)Nc1ccc2c(c1)OCCO2	-32.9 (active)
CCn1c(Cc2ccccc2)nnc1SCc1nc2ccccc2c(=O)[nH]1	inactive
Nn1c(SCC(=O)NC2CCCC2)nnc1-c1ccccc1F	-15.8 (active)
C=CCCN(Cc1ccccc1)S(=O)(=O)c1ccccc1Br	inactive
COc1ccc(-c2onc3ccc(C(C)=O)cc23)cc1	-5.14 (active)
COc1cc(NC(=O)c2ccccc2)c(OC)cc1NC(=O)Cc1ccccc1	inactive
NC(=O)C1CCN(C(=O)c2cn(-c3ccccc3)nc2-c2cccnc2)CC1	inactive
CCCS(=O)(=O)N1CCCC(C(=O)NCc2ccco2)C1 (centres undefined)	inactive
C#CCOCCOCCOCCNc1nc(N2CCN(C(=O)Cn3cc(CCCCN)nn3)CC2)nc(N2CCN(C(=O)[C@H](CCCCN)n3cc(CCC(=O)O)nn3)CC2)n1	inactive
Oc1cc2c(cc1O)CN(C(=S)NCCc1ccc(Cl)cc1)CCC2	inactive

SMILES	B-score
COc1ccc(-c2cc(C(=O)N3CCN(c4ccc(F)cc4)CC3)no2)cc1	inactive
O=C(Oc1ccccc1)Oc1ccc2c(c1)oc(=O)c1ccccc12	inactive
COc1ccc(OC)c(Nc2nc3ccccc3n3cnnc23)c1	inactive
Cc1cccc(CC(=O)Nc2c3c(nn2-c2cccc(Cl)c2)CS(=O)C3)c1 (centres undefined)	inactive
C#CCOCCOCCOCCNc1nc(N2CCN(C(=O)CCCCCCCCCCNC(=O)[C@H]([C@@H](C)CC)n3cc(CCCCN=C(N)N)nn3)CC2)nc(N2CCN(C(=O)CCCCCCCCCCNC(=O)[C@H](CO)n3cc(CCCSC)nn3)CC2)n1	-27.8 (active)
OCC(O)C1OCOC(C(O)CO)C1O (centres undefined)	inactive
Cc1ccc(NC(=O)Cc2nc(COC(=O)C(C)NS(=O)(=O)c3ccc(C)cc3)cs2)cc1 (centres undefined)	-5.62 (active)
CSc1nc2sc3c(c2c(=O)[nH]1)CCc1ccccc1-3	inactive
CCC(C)n1[nH]c(=O)cc1N (centres undefined)	inactive
C/C(=N\NS(=O)(=O)c1cccc([N+](=O)[O-])c1)c1cc2ccccc2o1	inactive
COC1=NC2=NCCN2C(OC)=N1	inactive
COC(=O)C[n+]1cccc2ccccc21	-8.8 (active)
CCOC(=O)c1c(CC(C)C)csc1/N=C/C1=C(O)CCCC1=O	inactive
COc1ccc(S(=O)(=O)N2CCCCCC2)cc1C(=O)N(C)Cc1cccc(OC)c1OC	-5.67 (active)
Cc1cccc(C)c1NC(=O)C1CCCN1C(=O)OC(C)(C)C (centres undefined)	inactive
COc1ccc(NC(C(=O)Nc2cccc(C(C)=O)c2)c2ccccc2)cc1 (centres undefined)	inactive
O=C(C1CCC1)N1CCN(S(=O)(=O)c2ccc([N+](=O)[O-])cc2)CC1	inactive
C=CC[C@H](CC(=O)OC(C)(C)C)C(=O)OC[C@H]1CCCN1C(=O)[C@H](CC=C)CC(=O)N(CCO)Cc1ccccc1	-5.89 (active)
O=C(OCC(=O)N1CCN(C(=O)c2ccco2)CC1)c1cccc(O)c1	inactive
Cc1cc(-c2ccc(C)c(S(=O)(=O)Nc3ccc(S(N)(=O)=O)cc3)c2)on1	inactive
COc1cccc(NC(=O)CN(C)C(=O)c2cc(C3CC3)nn2-c2ccccc2)c1	inactive
Nc1ccc2c(c1)C(=Cc1cccnc1)c1ccccc1-2	inactive
COc1ccc(-n2c(SCC(=O)NCc3cccs3)nnc2-c2ccoc2C)cc1	inactive
C=CC(COCc1ccccc1)N(CC(=O)OC)S(=O)(=O)c1cc(Br)ccc1OC (centres undefined)	inactive
Cc1ccc(S(=O)(=O)NC(C(=O)N2CCOCCOCCOCCOCC2)c2ccccc2)cc1 (centres undefined)	inactive
COc1ccc(NC(=O)C2C3C=CC(C3)C2C(=O)NCc2ccccn2)c(OC)c1 (centres undefined)	inactive
